Rows were chosen to be rich in hits. Some 1.3% of all compounds tested hit in one or more screens of this group.
LANA-H2A inh: blocks KSHV LANA binding to histone H2A/H2B; cell-free LANA-H2A/H2B peptide, fluorescence polarization; AID 2629; inhibition, % (concentration not given with the values); Q9QR71; 320,000 compounds, 0.6% hits; in the data active = inhibition mostly above about 10%, no sharp cut-off; inactive = mostly below about 6.7%
RTF Ca sens inh: cardiac RTF calcium desensitization; P19429+P45379; IANBD-labeled cardiac RTF, Ca2+ fluorescence; inhibition, % at 7.15 µM; 340,000 compounds, 0.12% hits; AID 493244;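 active = inhibition above the mean inhibition of all tested compounds plus 3 SD, cut at about 17% in these data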;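 note: assay run at fixed EC70 calcium of 1.6 mM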
cardiac RTF act: cardiac RTF calcium sensitization. IANBD-labeled TnC RTF fluorescence at EC20 calcium; 0% EC20 calcium, 100% full calcium. P19429+P45379. AID 493008. activation, % at 7.2 µM. 340,000 compounds, 0.24% hits;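 active = activation above the mean over all tested compounds plus 3 SD, cut at about 30% in these data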;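 note: rise in fluorescence read as greater calcium sensitivity of cardiac thin filaments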
E coli Lon inh: E. coli protease La inhibition; 360,000 compounds, 0.42% hits; purified E. coli Lon protease, fluorescence polarization; P0A9M0; AID 602123; inhibition, % at 7.94 µM; in the data active = inhibition above about 13%, passing the limit was not always enough
Keap1-Nrf2 PPI: disrupts human Keap1 binding to Nrf2 peptide; Q14145; inhibition, % at 9.4 µM; AID 504523; Keap1 Kelch-Nrf2 peptide fluorescence polarization, 1536-well; 340,000 compounds, 0.15% hits; in the data active = inhibition above about 12%;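 note: human Keap1 Kelch domain with fluorescein labeled Nrf2 9mer peptide probe; higher means more block of Keap1 binding to Nrf2 peptide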
Target sequence (Q14145 whole entry, looked up, the tested form may be a part): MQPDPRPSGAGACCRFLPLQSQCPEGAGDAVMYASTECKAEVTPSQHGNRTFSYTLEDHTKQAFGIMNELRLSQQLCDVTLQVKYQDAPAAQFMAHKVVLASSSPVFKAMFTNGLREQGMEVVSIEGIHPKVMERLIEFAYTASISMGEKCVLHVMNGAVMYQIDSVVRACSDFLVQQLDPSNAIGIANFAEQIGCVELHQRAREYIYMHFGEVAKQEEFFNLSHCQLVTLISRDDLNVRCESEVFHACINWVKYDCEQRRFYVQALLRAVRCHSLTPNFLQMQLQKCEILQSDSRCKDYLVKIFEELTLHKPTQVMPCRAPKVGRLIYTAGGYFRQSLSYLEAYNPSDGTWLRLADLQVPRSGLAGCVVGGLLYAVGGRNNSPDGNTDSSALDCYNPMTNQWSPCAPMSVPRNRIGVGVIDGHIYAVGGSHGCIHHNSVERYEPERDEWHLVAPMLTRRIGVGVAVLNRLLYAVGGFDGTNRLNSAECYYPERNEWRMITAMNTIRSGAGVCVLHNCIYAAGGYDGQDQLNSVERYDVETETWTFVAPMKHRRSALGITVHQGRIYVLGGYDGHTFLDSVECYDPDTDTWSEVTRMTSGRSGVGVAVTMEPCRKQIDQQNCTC
C-LANA FP: KSHV C-LANA DNA binding inhibition; inhibition, % at 9 µM; 340,000 compounds, 0.078% hits; MBP-C-LANA/FAM-LBS DNA binding, fluorescence polarization;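 active = highest replicate inhibition at or above 60% at 9 µM, even if other replicates fall short; inactive = all replicates below 60% inhibition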
E coli Lon conf: E. coli Lon inhibition confirmation | shares compounds with E coli Lon inh | purified E. coli Lon, fluorescence polarization | inhibition, % at 7.94 µM | 1,400 compounds, 31% hits; in the data active = inhibition above about 16%
Large screens that a line does not name were inactive (follow-up assays come after a bar, where shown); ! = not confirmed by another sample.

CN(C(=O)COC(=O)c1cccs1)c1ccccc1	none (no result: LANA-H2A inh, RTF Ca sens inh, cardiac RTF act, Keap1-Nrf2 PPI, C-LANA FP)
C[C@@H](NC(=O)c1coc(=O)c(Br)c1)c1ccccc1	none
CCSC1=N/C(=C\c2ccc3c(c2)OCO3)C(=O)S1	Keap1-Nrf2 PPI inconclusive
Cc1ccccc1-n1c(SCc2c(C)noc2C)nnc1-c1cccnc1	E coli Lon inh 63 | E coli Lon conf 45
CC(Sc1nnc(C2CC2)n1C1CC1)C(=O)NCc1cccs1 (stereo unspecified)	none (no result: LANA-H2A inh)
O=C(NCCCSc1ccccc1)c1cc(Cl)ccc1O	none
Cc1ccc(S(=O)(=O)N2CCC(C(=O)NCCCN3CCCC3=O)CC2)cc1	none
Cc1[nH]c2ccc3c(ncn3CCC#N)c2c1C	E coli Lon inh 29.3 | E coli Lon conf inactive
S=C1NCN(C2CCCCC2)CN1CCc1ccccc1	none (no result: RTF Ca sens inh, cardiac RTF act, Keap1-Nrf2 PPI, C-LANA FP)
O=c1[nH]c2ccc(S(=O)(=O)N3CCCCC3)cc2[nH]1	none
O=C(Oc1ccc2c(c1)OCC2=O)c1ccccc1	E coli Lon inh 19 | E coli Lon conf 23
CC(C)CCCNc1nc(N2CCOCC2)nc(N2CCOCC2)n1	E coli Lon inh 84 | E coli Lon conf inactive
C(=Cc1c[nH]c2ccccc12)c1nccc2ccccc12	none (no result: LANA-H2A inh)
COc1ccc(C(=O)NCc2ccc3c(c2)cc(C)n3C)cc1OC	none
Cc1ccc(OCC(=O)N(C)CC(=O)Nc2ccc(F)cc2)c([N+](=O)[O-])n1	none
O=c1oc2c3c4c(cc2s1)CCCN4CCC3	E coli Lon inh 46 | E coli Lon conf 45
COc1ccccc1CCNC(=O)C(=O)NCC1OCCN1S(=O)(=O)c1ccc(Cl)cc1 (stereo unspecified)	E coli Lon inh 16 | E coli Lon conf inactive
CCCS(=O)(=O)NC(=O)C1(C)CCCN(C(=O)CCc2cccs2)C1 (stereo unspecified)	none (no result: LANA-H2A inh, RTF Ca sens inh, cardiac RTF act, Keap1-Nrf2 PPI, C-LANA FP)
Cc1cc(Br)cn2c(Cc3ccsc3)c(-c3ccc(F)cc3)nc12	E coli Lon inh 25.3 (no result: LANA-H2A inh, RTF Ca sens inh, cardiac RTF act, Keap1-Nrf2 PPI, C-LANA FP) | E coli Lon conf inactive
COc1ccc(Nc2nc(N)c([N+](=O)[O-])c(NC3CCCCC3)n2)cc1	none
O=C(CN1C(=O)NC2(CCCCC2)C1=O)Oc1ccc2c(C(F)(F)F)cc(=O)oc2c1	E coli Lon inh 54 | E coli Lon conf 33
O=[N+]([O-])c1ccc(-c2ccc(C=Nc3cccc4ccccc34)o2)cc1	none
CCOC(=O)C1Nc2ccccc2C2c3ccccc3CC12 (stereo unspecified)	E coli Lon inh 30.0 | E coli Lon conf 29.4
Cc1cc2oc(=O)cc(CN3CCN(C/C=C/c4ccccc4)CC3)c2cc1O	E coli Lon inh 22 | E coli Lon conf inactive
COc1ccc(NC2CCN(C3CC(=O)N(c4ccc(F)c(Cl)c4)C3=O)CC2)cc1 (stereo unspecified)	E coli Lon inh 17 | E coli Lon conf inactive
CC(C)CN(C(=O)CSc1nnc(C2CC2)n1-c1ccccc1)C1CCS(=O)(=O)C1 (stereo unspecified)	E coli Lon inh 56 | E coli Lon conf 55
Cn1cccc1C1Nc2ccccc2NC2=C1C(=O)CC(C)(C)C2 (stereo unspecified)	E coli Lon inh 39 | E coli Lon conf inactive
Cc1cccc(OCC(O)CN2C(C)(C)CC(O)CC2(C)C)c1 (stereo unspecified)	E coli Lon inh 14 | E coli Lon conf inactive
COc1ccc2c(c1OC)C(=O)N(c1cccc(NC(C)=O)c1)C2	none
COc1c(Cl)cc(C(=O)NN)cc1Cl	none
COc1ccc(N(C)C(=O)c2cc3c(s2)-c2ccc(Cl)cc2S(=O)(=O)C3)c(OC)c1	E coli Lon inh 20 | E coli Lon conf inactive
Cc1cc(Br)cn2c(Cc3ccsc3)c(C(C)(C)C)nc12	E coli Lon inh 80.3 (no result: LANA-H2A inh, RTF Ca sens inh, cardiac RTF act, Keap1-Nrf2 PPI, C-LANA FP) | E coli Lon conf 71.4
NNc1nc(C(F)(F)F)nc2ccccc12	none
COc1ccc(CN2CCC(CO)(Cc3ccccc3C(F)(F)F)CC2)c(F)c1	E coli Lon inh 20 | E coli Lon conf inactive
O=C(O)c1ccc(CN2C(=O)CSC2=S)cc1	E coli Lon inh 15.8 | E coli Lon conf inactive
C=CCOC(=O)C1=C[C@H](c2coc3ccccc3c2=O)[C@@H](CCCO)[C@H](OCC)O1	E coli Lon inh 26 | E coli Lon conf inactive
CCC(=O)N1C(=O)C2(Nc3ccccc3N2)c2ccccc21	none (no result: RTF Ca sens inh, cardiac RTF act, E coli Lon inh, Keap1-Nrf2 PPI, C-LANA FP)
CN1/C(=C/C=N/n2cnnc2)C(C)(C)c2ccccc21	none
O=[N+]([O-])c1cc(-c2ccc(/C=N/c3nc4ccccn4c3-c3ccco3)o2)ccc1Cl	E coli Lon inh 27 | E coli Lon conf inactive
O=C(c1ccco1)[C@@H]1[C@@H]2C(=O)N(c3ccccc3)C(=O)[C@@H]2C2c3ccccc3C=CN21 (stereo partly specified)	E coli Lon inh 24 | E coli Lon conf 33
COc1ccc(OC)c(S(=O)(=O)N2CCC(C(=O)NCC3CCCO3)CC2)c1 (stereo unspecified)	E coli Lon inh 32 | E coli Lon conf inactive
CC(=O)c1ccc2c(c1)c(C#N)c1ccccc1[n+]2[O-]	E coli Lon inh 96 (no result: LANA-H2A inh) | E coli Lon conf 88
COc1cc(C2Nc3ccccc3NC3=C2C(=O)CC(C)(C)C3)cc(OC)c1OC (stereo unspecified)	none
Cc1ccc(CNC(=O)c2cccc3c2C(=O)c2ccc(N4CCOCC4)cc2S3(=O)=O)cc1	none
S=C(NCCc1ccccc1)N1CCN(C23CC4CC(CC(C4)C2)C3)CC1	none
CC(Oc1ccc(Cl)cc1)C(=O)NCC1CCCO1 (stereo unspecified)	none
Cc1ccc(CCNS(=O)(=O)c2ccc3c(c2)C(C)(C)C(=O)N3C)cc1	none
CN(C)CCCn1c2c3ccccc3ccc2c2oc(=O)c3ccccc3c21	E coli Lon inh active (no result: LANA-H2A inh) | E coli Lon conf 23
Cc1cc2cc(CNC(=O)c3ccc(S(=O)(=O)N4CCCCC4)cc3)ccc2n1C	E coli Lon inh 16.0 | E coli Lon conf inactive
Cc1cccc(NC(=O)NCC(F)(F)F)n1	E coli Lon inh 27 | E coli Lon conf inactive
Cc1c2ccccc2nc2c(F)c(NCCO)c(F)c(F)c12	cardiac RTF act 42, E coli Lon inh 50 (no result: LANA-H2A inh) | E coli Lon conf active
CC1CN(C(=O)c2ccc(NS(=O)(=O)c3cccc(Cl)c3)cc2)CC(C)O1 (stereo unspecified)	none (no result: LANA-H2A inh)
COc1cccc(NC(=O)C(OC(=O)c2cnc(C)cn2)c2ccccc2)c1 (stereo unspecified)	none
Cc1cc(Br)cn2c(Cc3ccccc3)c(C3CCCCC3)nc12	none (no result: LANA-H2A inh, RTF Ca sens inh, cardiac RTF act, Keap1-Nrf2 PPI, C-LANA FP)
CCOc1ccc(NC(=O)CSC2=NCCN2)cc1	E coli Lon inh 44.9 | E coli Lon conf inactive

Screens from PubChem.
